In PubChem BioAssay (EPA / NIEHS):
Inconclusive results are not listed. Activity calls are given as the source filed them. How the source made its calls, unless noted: active means hit-call score of the fitted dose curve at least 0.9, where 1 is the maximum; inconclusive means response in the unintended direction; inactive means score below 0.9.

Experiments:
[1] = Tanguay_ZF_120hpf_TRUN_legacy: (Legacy) Oregon State University Tanguay Lab 120 Hour Post-fertilization zebrafish Assay for Truncated Body (AID 2283655)
Procedure, shortened: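 Single dechorionated zebrafish embryos received test chemical from 6 hpf in 0.64% DMSO, kept at 28C. At 120 hpf, brightfield inspection noted any truncated body.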

[2] = read-out: ABC Transporter (ABCB1), ABCB1 (gene 5243); test: CLD_ABCB1_6hr: CellzDirect (CLD) Gene Expression Assay for ABC Transporter (ABCB1) at 6 hours (AID 2283659);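 further: hits raise ABCB1 transcript above the DMSO vehicle baseline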
Procedure, shortened: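 ABCB1 transcript measured by quantitative nuclease protection assay, chemiluminescent read-out, 6 h after dosing human hepatocyte cultures (0.2% DMSO vehicle, daily redosing). Activity fitted as increase over DMSO baseline; cytotoxicity flagged by phase-contrast morphology.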

[3] = read-out: Broad substrate specificity ATP-binding cassette transporter ABCG2 (Homo sapiens) (UniProt Q9UNQ0); test: CLD_ABCG2_6hr: CellzDirect (CLD) Gene Expression Assay for ABC Transporter (ABCG2) at 6 hours (AID 2283660)
Procedure, shortened: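 ABCG2 mRNA induction measured by qNPA chemiluminescence in human primary hepatocyte cultures, 6 h post-dose. Chemicals tested at several concentrations against a 0.2% DMSO vehicle; positive-direction fit relative to DMSO.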

[4] = tested on: Thyroperoxidase (TPO), gene 54314; test: CCTE_Simmons_AUR_rTPO: CCTE's Amplex UltraRed Assay for Thyroperoxidase (TPO) Inhibition, Simmons Lab (AID 2283662);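 further: potency for loss of signal meaning inhibition of peroxidase activity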
Procedure, shortened: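 Cell-free peroxidase activity assay using rat thyroid gland microsomes with excess H2O2 (300 uM) and 25 uM Amplex UltraRed. Compounds tested from 5 nM to 87.5 uM; fluorescence measured after 30 min at 37C, analysed relative to DMSO baseline.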

[5] = read-out: xenobiotic metabolism (CYP1A2), CYP1A2 (gene 1544); test: CLD_CYP1A2_6hr: CellzDirect (CLD) Gene Expression Assay for xenobiotic metabolism (CYP1A2) at 6 hours (AID 2283663);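 on AC50: potency is for induction meaning a rise in mRNA above DMSO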
Procedure, shortened: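 mRNA levels quantified by quantitative nuclease protection assay with chemiluminescence, 6 h after dosing human primary hepatocyte cultures (two donors) across several concentrations, vehicle 0.2% DMSO. Induction fitted upward versus DMSO; phase-contrast cytotoxicity annotated.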

[6] = read-out: xenobiotic metabolism (CYP2C9), CYP2C9 (gene 1559); test: CLD_CYP2C9_6hr: CellzDirect (CLD) Gene Expression Assay for xenobiotic metabolism (CYP2C9) at 6 hours (AID 2283664)
Procedure, shortened: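 Readout is qNPA chemiluminescence of CYP2C9 mRNA, taken 6 h after dosing of cultured human liver primary cells at several concentrations. Activity is the increase over 0.2% DMSO baseline. Morphology-based cytotoxicity flagged yes/no.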

[7] = Tanguay_ZF_120hpf_TR_legacy: (Legacy) Oregon State University Tanguay Lab 120 Hour Post-fertilization zebrafish Assay for Touch Response (AID 2283667)
Procedure, shortened: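 Readout is presence or absence of touch response in 120 hpf zebrafish larvae, assessed by brightfield observation after continuous static exposure at 28C. Final vehicle was 0.64% (vol/vol) DMSO.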

[8] = read-out: sulfotransferase (SULT2A), SULT2A1 (gene 6822); test: CLD_SULT2A_6hr: CellzDirect (CLD) Gene Expression Assay for sulfotransferase (SULT2A) at 6 hours (AID 2283669);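 further: hits raise transcript level above the DMSO vehicle baseline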
Procedure, shortened: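 Measured 6 h after dosing, SULT2A1 mRNA in human hepatocyte lysates was quantified by S1 nuclease protection with chemiluminescent detection. Increases fitted against 0.2% DMSO vehicle baseline; phase-contrast cytotoxicity recorded yes/no.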

[9] = CLD_ACTIN_24hr: CellzDirect (CLD) Gene Expression Assay for Baseline Control (Actin) at 24 hours (AID 2283670)
Procedure, shortened: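 This 24 h qNPA (S1 nuclease protection, chemiluminescence) actin transcript readout in cultured human liver primary cells serves as baseline control. Signal is fitted upward relative to 0.2% DMSO; chemicals tested at multiple concentrations across two donor preparations.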

[10] = read-out: glucuronosyltransferase (UGT1A1), UGT1A1 (gene 54658); test: CLD_UGT1A1_6hr: CellzDirect (CLD) Gene Expression Assay for glucuronosyltransferase (UGT1A1) at 6 hours (AID 2283672)
Procedure, shortened: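 UGT1A1 mRNA induction, read by quantitative nuclease protection assay, 6 h after dosing primary human hepatocytes (two donors, 0.2% DMSO vehicle). Gain of signal fitted relative to vehicle.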

[11] = read-out: Cytochrome P450 2C19 (Homo sapiens) (UniProt P33261); test: CLD_CYP2C19_6hr: CellzDirect (CLD) Gene Expression Assay for xenobiotic metabolism (CYP2C19) at 6 hours (AID 2283678)
Procedure, shortened: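 CYP2C19 transcript induction was quantified by quantitative nuclease protection assay with chemiluminescent read-out, 6 h after dosing. Cells were primary human hepatocytes from two donor preparations, given fresh dosing solutions daily in 0.2% DMSO vehicle. Activity was relative to DMSO.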

[12] = Tanguay_ZF_120hpf_NC_legacy: (Legacy) Oregon State University Tanguay Lab 120 Hour Post-fertilization zebrafish Assay for Notochord and Tail Malformation (AID 2283656)
Procedure, shortened: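 Binary notochord-distortion calls, made by brightfield inspection, form the read-out; activity is fitted in the positive direction against DMSO. Exposure ran statically from 6 to 120 hpf at 28C with 0.64% DMSO.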

[13] = CLD_ACTIN_6hr: CellzDirect (CLD) Gene Expression Assay for Baseline Control (Actin) at 6 hours (AID 2283676);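 further: active means increased actin mRNA relative to DMSO vehicle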
Procedure, shortened: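 Baseline actin transcript level measured by qNPA (S1 nuclease protection, chemiluminescence) in human hepatocyte cultures 6 h after chemical exposure; 0.2% DMSO vehicle as reference, cytotoxicity noted from morphology.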

[14] = read-out: Cytochrome P450 2B6 (Homo sapiens) (UniProt P20813); test: CLD_CYP2B6_6hr: CellzDirect (CLD) Gene Expression Assay for xenobiotic metabolism (CYP2B6) at 6 hours (AID 2283677);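 further: actives raise CYP2B6 transcript above DMSO baseline so AC50 marks an inducer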
Procedure, shortened: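 CYP2B6 transcript levels, read by chemiluminescent qNPA, were fitted for increase versus DMSO baseline; cultured human liver hepatocytes from two donor preparations were harvested 6 h after exposure to test chemicals at multiple concentrations.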

[15] = read-out: alkyl and aryl transferase (GSTA2), GSTA2 (gene 2939); test: CLD_GSTA2_6hr: CellzDirect (CLD) Gene Expression Assay for alkyl and aryl transferase (GSTA2) at 6 hours (AID 2283666)
Procedure, shortened: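 GSTA2 transcript induction at 6 h, quantified by nuclease protection (qNPA) with chemiluminescent detection, in human liver primary hepatocytes exposed to several compound concentrations with 0.2% DMSO as baseline; phase-contrast morphology annotated apparent cytotoxicity.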

[16] = read-out: ABC Transporter (ABCB11), ABCB11 (gene 8647); test: CLD_ABCB11_24hr: CellzDirect (CLD) Gene Expression Assay for ABC Transporter (ABCB11) at 24 hours (AID 2283674; active means hit-call score of the fitted dose curve at least 0.9, where 1 is the maximum; inactive means score below 0.9)
Procedure, shortened: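 ABCB11 transcript was quantified by qNPA chemiluminescence in cultured human liver hepatocytes 24 hours after dosing. Fresh dosing solutions were applied on consecutive days, against a 0.2% DMSO vehicle. Cytotoxicity was noted by phase-contrast morphology.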

[17] = read-out: ABC Transporter (ABCB11), ABCB11 (gene 8647); test: CLD_ABCB11_6hr: CellzDirect (CLD) Gene Expression Assay for ABC Transporter (ABCB11) at 6 hours (AID 2283675);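 further: hits raise ABCB11 mRNA level so AC50 marks induction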
Procedure, shortened: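 Read-out was ABCB11 mRNA gain of signal by quantitative nuclease protection assay, relative to 0.2% DMSO vehicle, 6 h post-dose. Cells were primary human hepatocytes from two donors, treated across multiple concentrations; phase-contrast cytotoxicity noted yes/no.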

[18] = read-out: matrix metalloproteinase-1 (MMP1), MMP1 (gene 4312); test: LTEA_HepaRG_MMP1: Life Technologies and Expression Analysis (LTEA) Assay for matrix metalloproteinase-1 (MMP1) using HepaRG (AID 2283658; active means hit-call score of the fitted dose curve at least 0.9, where 1 is the maximum; inactive means score below 0.9); conditions: mRNA level, 48 h; actives raise or lower the signal
Procedure, shortened: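 In this screen, human liver HepaRG cultures receive each chemical in duplicate for 48 h (top 100 uM, 0.5% DMSO). MMP1 expression is then quantified by TaqMan qRT-PCR with ACTB/GAPDH/POLR2A normalization.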

[19] = read-out: xenobiotic metabolism (CYP1A1), CYP1A1 (gene 1543); test: CLD_CYP1A1_6hr: CellzDirect (CLD) Gene Expression Assay for xenobiotic metabolism (CYP1A1) at 6 hours (AID 2283661)
Procedure, shortened: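 Read-out 6 h post-dose: qNPA chemiluminescent quantitation of transcript induction against 0.2% DMSO. Cells were cultured primary human hepatocytes from two separate donor preparations; phase-contrast morphology annotated apparent cytotoxicity.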

[20] = read-out: xenobiotic metabolism (CYP1A1), CYP1A1 (gene 1543); test: CLD_CYP1A1_24hr: CellzDirect (CLD) Gene Expression Assay for xenobiotic metabolism (CYP1A1) at 24 hours (AID 2283673);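 further: CYP1A1 mRNA level by quantitative nuclease protection with chemiluminescence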
Procedure, shortened: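 Transcript levels were read at 24 h by qNPA chemiluminescence in human liver primary cells. Cells got daily fresh dosing at multiple concentrations (vehicle 0.2% DMSO). Induction fitted upward against DMSO; phase-contrast cytotoxicity annotated.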

Measured: AC50

Sequence of Broad substrate specificity ATP-binding cassette transporter ABCG2 (Homo sapiens) (Q9UNQ0 whole entry, looked up): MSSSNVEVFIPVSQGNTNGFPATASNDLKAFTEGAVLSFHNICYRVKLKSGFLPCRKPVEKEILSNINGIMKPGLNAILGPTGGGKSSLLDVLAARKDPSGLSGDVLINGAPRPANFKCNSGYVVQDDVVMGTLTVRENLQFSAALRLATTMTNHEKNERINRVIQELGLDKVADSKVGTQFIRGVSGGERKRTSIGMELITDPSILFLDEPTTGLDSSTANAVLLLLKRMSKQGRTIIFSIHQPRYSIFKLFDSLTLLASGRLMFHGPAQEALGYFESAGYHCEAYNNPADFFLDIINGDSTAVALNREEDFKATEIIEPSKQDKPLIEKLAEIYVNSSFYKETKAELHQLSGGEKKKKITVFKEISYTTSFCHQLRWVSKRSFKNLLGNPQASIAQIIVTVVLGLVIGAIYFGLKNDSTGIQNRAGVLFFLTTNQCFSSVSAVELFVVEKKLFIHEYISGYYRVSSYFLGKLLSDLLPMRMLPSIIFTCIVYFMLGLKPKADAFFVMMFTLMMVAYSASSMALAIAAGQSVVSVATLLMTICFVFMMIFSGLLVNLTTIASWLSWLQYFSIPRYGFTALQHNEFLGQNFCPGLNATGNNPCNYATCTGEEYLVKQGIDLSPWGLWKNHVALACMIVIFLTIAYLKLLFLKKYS
Sequence of Cytochrome P450 2C19 (Homo sapiens) (P33261 whole entry, looked up): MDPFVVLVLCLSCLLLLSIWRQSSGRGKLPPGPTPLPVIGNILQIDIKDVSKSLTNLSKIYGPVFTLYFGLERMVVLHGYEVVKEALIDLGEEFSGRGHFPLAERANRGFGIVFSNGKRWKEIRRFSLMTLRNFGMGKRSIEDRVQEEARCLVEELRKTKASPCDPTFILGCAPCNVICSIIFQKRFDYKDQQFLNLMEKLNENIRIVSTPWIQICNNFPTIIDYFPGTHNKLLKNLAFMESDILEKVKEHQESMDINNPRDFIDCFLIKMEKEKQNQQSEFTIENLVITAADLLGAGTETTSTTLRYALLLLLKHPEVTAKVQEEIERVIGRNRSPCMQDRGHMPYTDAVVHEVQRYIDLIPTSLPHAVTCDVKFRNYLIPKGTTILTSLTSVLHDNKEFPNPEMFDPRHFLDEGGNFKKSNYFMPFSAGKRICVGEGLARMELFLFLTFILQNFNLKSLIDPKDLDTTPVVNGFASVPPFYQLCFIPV

COP(=O)(NC(C)=O)SC (stereo not given)
active: [4] 31.8 µM
inactive: [1] | [2] | [3] | [5] | [6] | [7] | [8] | [9] | [10] | [11]

Nc1c(Cl)cc([N+](=O)[O-])cc1Cl
active: [1] 34.7 µM | [7] 38.8 µM | [14] 20 µM
inactive: [12] | [3] | [5] | [6] | [13] | [11]

Cc1cc(C2CC2)nc(Nc2ccccc2)n1
inactive: [1] | [3] | [10]
active: [5] 1.99 µM | [14] 1.58 µM

COc1cc(OC)nc(Sc2cccc(Cl)c2C(=O)O)n1
not listed: [4] | [5] | [8] | [9] | [13] | [18] | [19] | [20]
inactive: all other assays above

CCCCN(CC)c1c([N+](=O)[O-])cc(C(F)(F)F)cc1[N+](=O)[O-]
active: [14] 2.13 µM
inactive: [12] | [18] | [2] | [3] | [5] | [15] | [7] | [10]

CCc1cnc(C2=NC(C)(C(C)C)C(=O)N2)c(C(=O)O)c1 (stereo not given)
inactive: [1] | [12] | [2] | [15] | [7] | [9] | [10] | [11]

CCOC(=O)COc1cc(-c2nn(C)c(OC(F)F)c2Cl)c(F)cc1Cl
inactive: [1] | [12] | [2] | [19] | [5] | [6] | [15] | [7] | [10]
active: [14] 2.63 µM

CCCCOC(=O)c1ccccc1C(=O)O
inactive: [1] | [2] | [3] | [6] | [15] | [7] | [10] | [16] | [14] | [11]

COc1ccc(C(=CC(=O)N2CCOCC2)c2ccc(Cl)cc2)cc1OC
inactive: [2] | [3] | [15] | [10] | [20]
active: [1] 51.4 µM | [7] 42.4 µM | [14] 4.1 µM

CCCSP(=O)(OCC)Oc1ccc(Br)cc1Cl (stereo not given)
inactive: [1] | [2] | [3] | [5] | [7] | [10]
active: [4] 15.6 µM | [14] 3.75 µM
